MCF10A rerep – inducers of DNA re-replication in MCF 10A breast cells | actives 2.9% (n = 350,000) | Potency, µM (doses to about 46.1 µM), for inactives: at the top dose activity, positive = re-replication, hits mostly activators | MCF 10A DNA re-replication, Hoechst nuclear intensity, 48 h | AID 624296; note: % of control where 0% means no effect; nearly all actives have a fitted effect of over 50% in size
HT1080 IDH1KD tx – toxicity to HT-1080 IDH1 knockdown cells (counter line); Potency, µM (top dose mostly 46.1 µM), for inactives: top-dose activity, negative = toxicity, actives largely listed as cytotoxic; AID 686971; HT-1080 IDH1 knockdown viability, ATP luminescence, 48 h; actives 2% (n = 360,000);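 note: 0% = DMSO wells and -100% = cell-free medium wells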
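Cytotoxicity counter-line: IDH1KD HT-1080, 48 h, CellTiter-Glo. Curves classed by r2, magnitude and activity.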
KB-V1 MDR tox – KB-V1 MDR subline cytotoxicity. KB-V1 MDR cells viability, CellTiter-Glo, 72 h. AID 1347076. actives 3.4% (n = 400,000). Potency, µM (top dose mostly 46.1 µM), most hits filed as cytotoxic; note: % is set by controls: 0 for no effect and ±100 for the full control effect; nearly all actives have a fitted effect of over 60% in size
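Cytotoxicity toward P-gp-expressing KB-V1 cells was determined as loss of CellTiter-Glo luminescence after 72 h at 37 degrees C. Compounds were tested in quantitative HTS format across a concentration range, with curves fitted to normalized data.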
HT1080-NT tox – kills 2HG-producing HT-1080-NT fibrosarcoma cells; HT-1080-NT fibrosarcoma viability, CellTiter-Glo ATP luminescence, 48 h; Potency, µM (series often up to 46.1 µM), for inactives: top-dose activity, negative = less viability, most hits filed as cytotoxic; actives 1.6% (n = 360,000);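 note: NT is the 2HG producing partner of a matched IDH1 knockdown line; 0% = DMSO-treated cells and -100% = media-only wells without cells; nearly all actives have a fitted effect of over 55% in size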
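Fibrosarcoma NT cells, 750 per well in 5% FBS RPMI, were exposed to compound for 48 hours. Viability: CellTiter-Glo luminescence.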
KB-3-1 tox – KB-3-1 parental cell cytotoxicity; KB-3-1 viability, CellTiter-Glo ATP luminescence, 72 h; Potency, µM (highest dose often 46.1 µM), usual class: cytotoxic; actives 1.4% (n = 400,000); AID 1347075; note: % is set by controls: 0 for no effect and ±100 for the full control effect; nearly all actives have a fitted effect of over 60% in size
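Parental KB-3-1 viability, qHTS format: 72 h compound exposure, 37 °C; CellTiter-Glo; media-only wells and DMSO plates as controls; concentration-effect fits on corrected data.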
SW480 rereplic – induces DNA re-replication in SW480 colon adenocarcinoma cells | SW480 DNA re-replication, Hoechst DNA content imaging, 48 h | AID 624297 | Potency, µM (highest dose often 46.1 µM), for inactives: at the highest dose re-replication activation, actives largely listed as activators | actives 1.8% (n = 340,000); note: % of control where 0% means no effect; nearly all actives have a fitted effect of over 55% in size
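Quantitative HTS format with DMSO vehicle controls; 48 hr drug incubation at 37 C, then 40 min Hoechst staining and scanning imager measurement at 405 nm excitation.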
The depositor's hits bear a star; [ ] = dose if it differs, or a comment. An excerpt weighted towards active compounds, which were near 7.9% of everything screened. Calls come from the whole dose curve; as a rule, active = well fitted curve in the direction sought with a large enough effect; inconclusive = small, poorly fitted or top-dose-only effect, or another doubt; inactive = no such curve, though single readings can be large; an effect the other way counts as inactive or inconclusive. Potency is the fitted concentration of half-maximal effect.

`c1ccc(-c2nnnc3ccccc23)cc1` gave MCF10A rerep -1.4%, HT1080 IDH1KD tx 9.6%, KB-V1 MDR tox inactive, HT1080-NT tox 10.1%, KB-3-1 tox inactive and SW480 rereplic -9.7%.
`COc1ccc(C=NNC(=S)NN=Cc2ccc(OC)c(OC)c2)cc1OC` gave MCF10A rerep inconclusive, HT1080 IDH1KD tx -17.5%, KB-V1 MDR tox 0.231µM*, HT1080-NT tox -20.3%, KB-3-1 tox 0.461µM* and SW480 rereplic inconclusive.
For CCN(CC)CCN1C(=O)C2C(C(=O)Nc3cccc(SC)c3)C3C=CC2(O3)C1C(=O)NC1CCCC(C)C1C (centres undefined) the results were MCF10A rerep 11.8%, HT1080 IDH1KD tx -24.8%, KB-V1 MDR tox inconclusive, HT1080-NT tox -15.2%, KB-3-1 tox inactive and SW480 rereplic 18.4µM*.
For CCN(CC)S(=O)(=O)c1ccc2oc(C(=O)NCc3ccccc3OC)c(C)c2c1 the results were KB-V1 MDR tox inactive and KB-3-1 tox inactive.
Screening N#CCn1cc(/C=N/NC(=O)c2cc3c(ccc4ccccc43)o2)c2ccccc21 returned MCF10A rerep inconclusive, HT1080 IDH1KD tx 9.2µM*, KB-V1 MDR tox inactive, HT1080-NT tox inconclusive, KB-3-1 tox inconclusive and SW480 rereplic inconclusive.
Screening O=C1C=C(/C=C/c2ccccc2)C[C@@H](c2ccc3c(c2)OCO3)C1 returned MCF10A rerep -58.7%, HT1080 IDH1KD tx -16.5%, KB-V1 MDR tox inactive, HT1080-NT tox -12.2%, KB-3-1 tox inactive and SW480 rereplic 0.2%.
For COc1ccc(CN2CCC3CC2c2cc(-c4cccc(C)c4)ccc23)cc1 (centres undefined) the results were MCF10A rerep 9.2µM*, HT1080 IDH1KD tx -22.2%, KB-V1 MDR tox inactive, HT1080-NT tox -18.3%, KB-3-1 tox inactive and SW480 rereplic inconclusive.
Screening COc1cc2c(cc1OC)C1=C(C#N)CC/C(=N\S(=O)(=O)c3ccccc3)N1CC2 returned MCF10A rerep -3.9%, HT1080 IDH1KD tx -3.5%, KB-V1 MDR tox inconclusive, HT1080-NT tox -0.7%, KB-3-1 tox inactive and SW480 rereplic -6.9%.
Screening Cc1cc(SCC#N)n2nc(C)c(-c3ccc(Cl)cc3)c2n1 returned MCF10A rerep -6.7%, HT1080 IDH1KD tx 8.91µM*, KB-V1 MDR tox inactive, HT1080-NT tox inconclusive, KB-3-1 tox inactive and SW480 rereplic 1.2%.
O=C(CSc1nc2c(oc3ccccc32)c(=O)n1CC1CCCO1)NCc1ccccc1 (centres undefined) was read as MCF10A rerep -0.9%, HT1080 IDH1KD tx 7.0%, KB-V1 MDR tox inactive, HT1080-NT tox 3.1%, KB-3-1 tox inactive and SW480 rereplic 6.8%.
For Clc1ccc(SCCCCN2CCNCC2)cc1 the results were MCF10A rerep 2.91µM*, HT1080 IDH1KD tx inconclusive, KB-V1 MDR tox inactive, HT1080-NT tox inconclusive, KB-3-1 tox inactive and SW480 rereplic inconclusive.
For CSC1=C(C#N)C(=O)NC(c2ccc(Cl)cc2)S1 (centres undefined) the results were MCF10A rerep inconclusive, HT1080 IDH1KD tx -3.5%, KB-V1 MDR tox inconclusive, HT1080-NT tox -1.6%, KB-3-1 tox inconclusive and SW480 rereplic -24.9%.
Screening CNC(=S)N(Cc1ccco1)Cc1cc2cc(OC)ccc2[nH]c1=O returned MCF10A rerep -7.5%, HT1080 IDH1KD tx -5.5%, KB-V1 MDR tox inconclusive, HT1080-NT tox -5.9%, KB-3-1 tox inactive and SW480 rereplic -3.5%.
O=C(C(=Cc1ccc(F)cc1)c1ccccc1)c1ccc(O)cc1 was read as MCF10A rerep inconclusive, HT1080 IDH1KD tx -3.0%, KB-V1 MDR tox inactive, HT1080-NT tox -2.7%, KB-3-1 tox inactive and SW480 rereplic 0.8%.
Screening COc1ccc(C2(C)NC(=O)NC2=O)cc1OC (centres undefined) returned MCF10A rerep 6.9%, HT1080 IDH1KD tx 10.7%, KB-V1 MDR tox inactive, HT1080-NT tox inconclusive, KB-3-1 tox inactive and SW480 rereplic -7.1%.
Cc1nc2ccccc2c(=O)n1/N=C/c1cc(Br)ccc1O was read as MCF10A rerep 3.5%, HT1080 IDH1KD tx inconclusive, KB-V1 MDR tox inconclusive, HT1080-NT tox inconclusive, KB-3-1 tox inconclusive and SW480 rereplic 20.6µM*.
`CN(C)C1=NC[C@H](Cc2ccccc2)N1CCCC1CCCCC1` gave MCF10A rerep 14.4%, HT1080 IDH1KD tx inconclusive, KB-V1 MDR tox inactive, HT1080-NT tox -15.7%, KB-3-1 tox inactive and SW480 rereplic -55.5%[9.22 µM].
Screening Cc1cc(C)n2nc(SCC(=O)Nc3ccccc3C)nc2n1 returned MCF10A rerep 0.6%, HT1080 IDH1KD tx 28.4%, KB-V1 MDR tox inactive, HT1080-NT tox 23.2%, KB-3-1 tox inactive and SW480 rereplic 0.6%.
For C[C@]12CCC(=O)C=C1CCC1C2CC[C@@]2(C)C1CCC21OCCO1 (some centres undefined) the results were MCF10A rerep 20.6µM*, HT1080 IDH1KD tx -0.9%, KB-V1 MDR tox inconclusive, HT1080-NT tox inconclusive, KB-3-1 tox inactive and SW480 rereplic 20.7%.
For CS(=O)(=O)N(CC(=O)NCCc1ccccc1)c1cccc([N+](=O)[O-])c1 the results were MCF10A rerep 0.651µM*, HT1080 IDH1KD tx -0.5%, KB-V1 MDR tox inactive, HT1080-NT tox 1.1%, KB-3-1 tox inactive and SW480 rereplic -33.9%.
C/C(=N\Nc1nc(C)cc(-c2ccccc2)n1)c1ccccc1 was read as MCF10A rerep 0.6%, HT1080 IDH1KD tx inconclusive, KB-V1 MDR tox 6.51µM*, HT1080-NT tox -28.5%, KB-3-1 tox inactive and SW480 rereplic inconclusive.
C=CCOC(=O)C1=C(C)NC(SCC(=O)Nc2ccc(C)c(Cl)c2)=C(C#N)C1c1ccco1 (centres undefined) was read as MCF10A rerep 11.2µM*, HT1080 IDH1KD tx 16.4µM*, KB-V1 MDR tox inactive, HT1080-NT tox 18.4µM*, KB-3-1 tox inactive and SW480 rereplic 11.2µM*.
CCOC(=O)c1ccc(NS(=O)(=O)c2c(C)nc3sccn3c2=O)cc1 was read as MCF10A rerep 1.0%, HT1080 IDH1KD tx -2.2%, KB-V1 MDR tox inactive, HT1080-NT tox -12.1%, KB-3-1 tox inconclusive and SW480 rereplic -9.5%.
`CCn1c(=O)c(C(=O)Nc2ncccc2C)c(O)c2ccccc21` gave MCF10A rerep 15.6%, HT1080 IDH1KD tx -29.6%, KB-V1 MDR tox 4.61µM*, HT1080-NT tox -8.4%, KB-3-1 tox inconclusive and SW480 rereplic 24.2%.
Screening COc1ccc(-c2c(NC(=O)c3ccco3)oc3c(C)cccc3c2=O)cc1OC returned MCF10A rerep 7.5%, HT1080 IDH1KD tx -11.0%, KB-V1 MDR tox inactive, HT1080-NT tox -19.4%, KB-3-1 tox inactive and SW480 rereplic 3.3%.
For CCOc1ccc2ccccc2c1CNCCCN1CCOCC1 the results were HT1080 IDH1KD tx -11.1%, KB-V1 MDR tox inactive, HT1080-NT tox -12.2% and KB-3-1 tox inactive.
Screening COc1ccc(-c2noc(-c3ccc4c(c3)OCO4)n2)cc1 returned MCF10A rerep -1.6%, HT1080 IDH1KD tx 21.1%, KB-V1 MDR tox inactive, HT1080-NT tox 28.7%, KB-3-1 tox inactive and SW480 rereplic -3.7%.
